Here are results for 5 molecules from PubChem BioAssay (Tox21).

A short description of test [1]: qHTS assay to identify small molecule agonists of the hypoxia (HIF-1) signaling pathway - cell viability counter screen (AID 1224844; calls by dose curve; further: nearly all actives have a fitted effect of over 50% in size). In outline:
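Cytotoxicity measured by CellTiter-Glo ATP luminescence in the wells also read for beta-lactamase signal. Cells were HRE-bla ME-180 (2,000/well, 0.5% dialyzed FBS), exposed to compounds for 17 h at 37C.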

A short description of test [2]: qHTS assay to identify small molecule agonists of H2AX (AID 1224845; active means well fitted activation curve with a large enough effect in the signal ratio in the repeat runs, not every such curve was filed as active; the % refers to the signal ratio). In outline:
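Wild-type CHO-K1 cells plated overnight, then exposed 3 hr at 37C to compounds at 15 concentrations (0.76% DMSO). Lysed, then HTRF anti-pH2AX(S139)-cryptate/anti-H2AX-d2 detection after 24 hr at room temperature; emissions 665 and 620 nm.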

Test [3] is described as follows: qHTS assay to identify small molecule agonists of the hypoxia (HIF-1) signaling pathway (AID 1224846; active means well fitted activation curve with a large enough effect in the signal ratio in the repeat runs, not every such curve was filed as active; the % refers to the signal ratio). In outline:
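Compounds added to ME-180 cells carrying hypoxia-response-element beta-lactamase reporter (0.5% dialyzed FBS, 5 h preplating), 17 h at 37C; agonist activity detected by CCF4-AM B/G FRET read-out.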

A short description of test [4]: qHTS assay to identify small molecule antagonists of the estrogen related receptor (ERR) signaling pathway from Tox21 library (AID 1224848). Further: nearly all actives have a fitted effect of over 50% in size. In outline:
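First, 2,000 ERR cells per well were plated and held 6 h at 37 C/5% CO2. Next, compounds in DMSO were pinned in and left 18 h at 37 C. Finally, ONE-Glo was added and luminescence read after 30 min at room temperature.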

Test [5] in a line: qHTS assay to identify small molecule agonists of the estrogen related receptor (ERR) signaling pathway from Tox21 library (AID 1224849; calls by dose curve; further: nearly all actives have a fitted effect of over 15% in size). To be noted: ERR reporter cell line, ONE-Glo luciferase, 18 h. In outline: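 Luminescent agonist read-out (One-Glo, 30-minute room-temperature incubation) following 18-hour compound treatment at 37 C of the ERR cell line, which had been plated 6 hours before dosing.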

Test [6] in a line: qHTS RealTime-Glo MT Cell Viability Assay in HepG2 cells - 24 hour (AID 1224867). Further: nearly all actives have a fitted effect of over 50% in size. In outline: (§1)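 HepG2 cells were seeded at 600 cells/well together with NanoLuc luciferase and a cell-permeant prosubstrate, preincubated 5 h at 37 C/5% CO2, then pin-dosed with compounds in DMSO. Nonlytic luminescence from viable cells was read at each time point.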
A short description of test [7]: A CellTox Green Cytotoxicity Assay to monitor cytotoxicity in HEK293 cells - 0 hour (AID 1224869). Further: nearly all actives have a fitted effect of over 50% in size. In a few lines: (§2)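 Fluorescence from a DNA-binding dye excluded by viable cells was measured repeatedly in the same HEK293 wells (600 cells/well) during continuous compound exposure at 37 C. Each assay gives one read point: 0, 8, 16, 24, 32 or 40 h.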
A short description of test [8]: qHTS RealTime-Glo MT Cell Viability Assay in HepG2 cells - 40 hour (AID 1224870). Further: nearly all actives have a fitted effect of over 50% in size. In a few lines: (§3)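 HepG2 cells mixed with RealTime-Glo MT reagents (NanoLuc plus cell-permeant prosubstrate) were seeded at 600 cells/well, incubated 5 h at 37 C/5% CO2, then pinned with compounds in DMSO; nonlytic luminescence tracked viability during 40 h treatment.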
The nature of test [9]: A CellTox Green Cytotoxicity Assay to monitor cytotoxicity in HEK293 cells - 40 hour (AID 1224871). Further: nearly all actives have a fitted effect of over 45% in size. In outline:
as §2

The nature of test [10]: qHTS RealTime-Glo MT Cell Viability Assay in HepG2 cells - 8 hour (AID 1224873). Further: nearly all actives have a fitted effect of over 55% in size. In outline: as §3
Test [11] is described as follows: qHTS RealTime-Glo MT Cell Viability Assay in HEK293 cells - 40 hour (AID 1224874). Further: nearly all actives have a fitted effect of over 50% in size. Further: potency means the concentration at half of the fitted maximal effect. To be noted: RealTime-Glo luminescence; max response: stronger effect = lower value. In a few lines:
(§4)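 Luminescence, which tracks viable cell number through reduction of the prosubstrate to a NanoLuc substrate, was read over continuous 37 C culture. Cells (600/well) were premixed with reagent and rested 5 h before 23 nL of compound in DMSO was pinned.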

Test [12] in a line: A CellTox Green Cytotoxicity Assay to monitor cytotoxicity in HEK293 cells - 24 hour (AID 1224875). Further: nearly all actives have a fitted effect of over 45% in size. In outline:
as §2

The nature of test [13]: A CellTox Green Cytotoxicity Assay to monitor cytotoxicity in HepG2 cells - 16 hour (AID 1224876). Further: nearly all actives have a fitted effect of over 45% in size. In outline: (§5)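 Real-time cytotoxicity: fluorescence of a cell-impermeant cyanine dye binding DNA of dead HepG2 cells, measured repeatedly (0–40 h) during compound exposure at 37 C. Cells seeded 600/well with reagent, dosed after 5 h.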
The nature of test [14]: qHTS RealTime-Glo MT Cell Viability Assay in HepG2 cells - 32 hour (AID 1224877). Further: nearly all actives have a fitted effect of over 55% in size. In a few lines:
as §1

The nature of test [15]: A CellTox Green Cytotoxicity Assay to monitor cytotoxicity in HepG2 cells - 24 hour (AID 1224878). Further: nearly all actives have a fitted effect of over 45% in size. Further: potency means the concentration at half of the fitted maximal effect. In a few lines:
as §5

Test [16] can be described thus: A CellTox Green Cytotoxicity Assay to monitor cytotoxicity in HepG2 cells - 40 hour (AID 1224879). Further: nearly all actives have a fitted effect of over 40% in size. Further: potency means the concentration at half of the fitted maximal effect. In a few lines: as §5
Test [17] can be described thus: qHTS RealTime-Glo MT Cell Viability Assay in HEK293 cells - 0 hour (AID 1224880). In a few lines: as §4
A short description of test [18]: qHTS RealTime-Glo MT Cell Viability Assay in HEK293 cells - 32 hour (AID 1224868). Further: nearly all actives have a fitted effect of over 50% in size. Further: potency means the concentration at half of the fitted maximal effect. In a few lines:
(§6)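 HEK293 cells were seeded at 600 cells/well together with NanoLuc luciferase and cell-permeant prosubstrate, preincubated 5 h at 37 C/5% CO2, then given compound in DMSO by pintool. Luminescence from viable-cell prosubstrate reduction was read repeatedly over 40 h.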

Test [19] in a line: qHTS RealTime-Glo MT Cell Viability Assay in HEK293 cells - 16 hour (AID 1224872). Further: nearly all actives have a fitted effect of over 50% in size. Further: potency means the concentration at half of the fitted maximal effect. In a few lines: as §6
A short description of test [20]: qHTS assay to identify small molecule agonists of H2AX - cell viability counter screen (AID 1224847; calls by dose curve; further: top concentration of the series differs between compounds; nearly all actives have a fitted effect of over 30% in size). In a few lines: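 Cytotoxicity counter screen in wild-type CHO-K1 cells: a 3 hr compound treatment at 37C across 15 concentrations, followed by CellTiter-Glo luminescence to gauge viable cells.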

The structures appear in SMILES notation. Values joined by “and” are separate entries in the source; they are usually repeats but may differ in a detail not shown here. Identical values can stand only once. Inconclusive results are not listed. Where a structure was tested more than once in an assay, its records may differ in their call. Active and inactive are the calls of the source. Unless noted, the call rests on the fitted dose curve; in most records, active means well fitted curve in the direction sought with a large enough effect in the repeat runs; inconclusive means weak or mixed curves; inactive means no such curve, though single readings can be large; an effect the other way counts as inactive or inconclusive.
On the % scale 0 is the no-effect control and ±100 the full control effect.

As for `OCCOc1ccccc1`, the Potency entry in [1], in test [2], in [4], in test [6], in test [7] and in test [8] was “inactive” throughout. In addition, the Potency entry in test [9], in test [10], in [12], in [13], in test [14] and in [15] was “inactive” throughout. Moreover, the Potency result in test [16] is “inactive”. In addition, the outcome in [3] and in test [17] was inactive. In addition, the activity change, positive = activation was 7.59% (inactive) in test [5] (at 42.5 µM (top of the series)); -33.2% (inactive) and 4.84% (inactive) in test [5] (at 92.4 µM (top of the series)). In test [11], the max response was -3.05% (inactive) and 0.273% (inactive) and 2.22% (inactive).

In the case of `CCC(=O)C(CC(C)N(C)C)(c1ccccc1)c1ccccc1` (stereo not given), the Potency result in test [1], in test [2], in [6], in test [7], in test [8] and in test [9] was “inactive” each time. Also, the Potency result in [10], in [12], in test [13] and in test [14] was “inactive” in each case. In addition, the call in test [3] and in test [17] was inactive. For the same molecule, the Potency in [18] was 24.4 µM (active); in [11], 24.4 µM (active); in test [15] it was 39.1 µM (active) and inactive; in test [16], 43.8 µM (active) and 48.6 µM (active).

Consider `O=c1[nH]c(=O)n(Cl)c(=O)n1Cl`, for which the Potency entry in [1], in [2], in test [4], in test [6], in [7] and in test [8] was “inactive” throughout. Moreover, the Potency result in [9], in [19], in [10], in [12], in [13] and in test [14] was “inactive” each time. Moreover, the Potency entry in [15] and in [16] was “inactive” each time. Besides, the outcome in [3] and in [17] was inactive. The activity change, positive = activation in test [5] (at 92.4 µM (top of the series)) is 2.32% (inactive) and 2.59% (inactive) and 1.02% (inactive). Further, the max response in [11] is 3.74% (inactive) and 3.92% (inactive) and 2.88% (inactive).

Take `O=[N+]([O-])c1ccccc1O`: the Potency result in [1], in [2], in [20], in [4], in test [6] and in test [18] was “inactive” in each case. The Potency entry in test [7], in test [8], in test [9], in test [19], in test [10] and in [12] was “inactive” each time. Moreover, the Potency entry in test [13], in test [14], in test [15] and in test [16] was “inactive” each time. Moreover, the result in [3] and in test [17] was inactive. Moreover, in test [5] (at 92.4 µM (top of the series)), the activity change, positive = activation is 2.74% (inactive) and 26.9% (inactive) and 8.3% (inactive). Further, in test [11], the max response is 3.7% (inactive) and -2.87% (inactive) and 7.99% (inactive).

Take `CCOP(=S)(OCC)Oc1ccc2c(C)c(Cl)c(=O)oc2c1`: the Potency result in test [1], in [2], in [4], in test [6], in [7] and in [8] was “inactive” each time. For the same molecule, the Potency result in test [9], in test [10], in [12], in [13], in test [14] and in test [15] was “inactive” in each case. In addition, in test [16], the Potency entry was “inactive”. Also, the call in test [3] and in test [17] was inactive. The activity change, positive = activation in test [5] (at 42.5 µM (top of the series)) is 25.6% (active); in test [5] (at 92.4 µM (top of the series)), -10.9% (inactive) and -28.3% (inactive). Further, in test [19], the Potency was 14 µM (active) and 43.6 µM (active) and inactive.
